# Data: the supplement of paper PMC10849652
# Targets with a hit are over-represented here; the source holds about 8,800 in all. About 0.5% of all pairs of compound and target were hits. A number with no mark means an inactive call.
# Legend:
# Experiment in all cases: log2 fold change, soluble protein after heating vs DMSO (PISA); higher = thermal stabilisation; K562 lysate, 10 uM; active = over 0.2 and 3.5 SD of the protein, either way, in both replicates (recomputed)
# vemurafenib = compound: CCCS(=O)(=O)Nc1ccc(F)c(C(=O)c2c[nH]c3ncc(-c4ccc(Cl)cc4)cc23)c1F [vemurafenib]
# Outline: (§1)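 K562 pellets were dounce-homogenised in PBS pH 7.4 with 1 mM MgCl2, and the crude extract at 1 mg/mL protein was treated with 10 μM compound for 30 min. Aliquots were heated for 3 min across 48°C-58°C, pooled, and brought to 0.5% NP-40 at 4°C; soluble protein was the supernatant after 21,000xg for 90 min. Soluble protein was quantified by TMTpro 16plex LC-MS/MS with channel sums equalised, and reported as log2 fold change in thermal stability against DMSO controls, with values from duplicates.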
# [1] = compound: CCCS(=O)(=O)Nc1ccc(F)c(C(=O)c2c[nH]c3ncc(Cl)cc23)c1F
# Outline: as §1
# barasertib = compound: CCN(CCCOc1ccc2c(Nc3cc(CC(=O)Nc4cccc(F)c4)[nH]n3)ncnc2c1)CCOP(=O)(O)O [barasertib]
# Outline: as §1
# [2] = compound: CC[C@@H]1C(=O)N(C)c2cnc(Nc3ccc(C(=O)NC4CCN(C)CC4)cc3OC)nc2N1C1CCCC1
# Outline: as §1
# volasertib = compound: CC[C@@H]1C(=O)N(C)c2cnc(Nc3ccc(C(=O)N[C@H]4CC[C@H](N5CCN(CC6CC6)CC5)CC4)cc3OC)nc2N1C(C)C [volasertib]
# Outline: as §1
# [3] = compound: CCn1c(C(=O)N(C2CC2)C2CC2)cc2c3c(ncn3C)c(Nc3cc(C)n(C)n3)nc21
# Outline: as §1
# [4] = compound: CCn1cc(-c2ccnc3[nH]c(-c4cccc(CN(C)C)c4)cc23)c(-c2ccc(NC(=O)N(C)C)cc2)n1
# Outline: as §1
# [5] = compound: CN1CCC(CNc2ccc3ncc(-c4cccc(OC(F)(F)F)c4)n3n2)CC1
# Outline: as §1
# saracatinib = compound: CN1CCN(CCOc2cc(OC3CCOCC3)c3c(Nc4c(Cl)ccc5c4OCO5)ncnc3c2)CC1 [saracatinib]
# Outline: as §1
# sotrastaurin = compound: CN1CCN(c2nc(C3=C(c4c[nH]c5ccccc45)C(=O)NC3=O)c3ccccc3n2)CC1 [sotrastaurin]
# Outline: as §1
# alvocidib = compound: CN1CC[C@H](c2c(O)cc(O)c3c(=O)cc(-c4ccccc4Cl)oc23)[C@H](O)C1 [alvocidib]
# Outline: as §1
# Tubastatin A = compound: CN1CCc2c(c3ccccc3n2Cc2ccc(C(=O)NO)cc2)C1 [Tubastatin A]
# Outline: as §1
# [6] = compound: CNC(=O)C1=CC=CC=C1NC2=NC(=NC=C2Cl)NC3=C(C=C(C=C3)N4CCOCC4)OC
# Outline: as §1
# defactinib = compound: CNC(=O)c1ccc(Nc2ncc(C(F)(F)F)c(NCc3nccnc3N(C)S(C)(=O)=O)n2)cc1 [defactinib]
# Outline: as §1
# [7] = compound: CNc1nc(-c2ccc3c(N)n[nH]c3c2)cc(N2C[C@@H](C(=O)NC3CCCCC3)CC[C@H]2C)n1
# Outline: as §1
# encorafenib = compound: COC(=O)N[C@@H](C)CNc1nccc(-c2cn(C(C)C)nc2-c2cc(Cl)cc(NS(C)(=O)=O)c2F)n1 [encorafenib]
# Outline: as §1
# [8] = compound: COC(=O)[C@H](CCSC)NC(=O)C1=C(C=C(C=C1)NC[C@H](CS)N)C2=CC=CC=C2
# Outline: as §1
# alisertib = compound: COc1cc(Nc2ncc3c(n2)-c2ccc(Cl)cc2C(c2c(F)cccc2OC)=NC3)ccc1C(=O)O [alisertib]
# Outline: as §1
# [9] = compound: COc1cc2nc(-c3cc(F)ccc3O)nc(N[C@@H]3CNC[C@H]3C(C)(C)O)c2cc1OC
# Outline: as §1
# gefitinib = compound: COc1cc2ncnc(Nc3ccc(F)c(Cl)c3)c2cc1OCCCN1CCOCC1 [gefitinib]
# Outline: as §1
# Chain of UniProt P52272 (P52272 whole entry, looked up): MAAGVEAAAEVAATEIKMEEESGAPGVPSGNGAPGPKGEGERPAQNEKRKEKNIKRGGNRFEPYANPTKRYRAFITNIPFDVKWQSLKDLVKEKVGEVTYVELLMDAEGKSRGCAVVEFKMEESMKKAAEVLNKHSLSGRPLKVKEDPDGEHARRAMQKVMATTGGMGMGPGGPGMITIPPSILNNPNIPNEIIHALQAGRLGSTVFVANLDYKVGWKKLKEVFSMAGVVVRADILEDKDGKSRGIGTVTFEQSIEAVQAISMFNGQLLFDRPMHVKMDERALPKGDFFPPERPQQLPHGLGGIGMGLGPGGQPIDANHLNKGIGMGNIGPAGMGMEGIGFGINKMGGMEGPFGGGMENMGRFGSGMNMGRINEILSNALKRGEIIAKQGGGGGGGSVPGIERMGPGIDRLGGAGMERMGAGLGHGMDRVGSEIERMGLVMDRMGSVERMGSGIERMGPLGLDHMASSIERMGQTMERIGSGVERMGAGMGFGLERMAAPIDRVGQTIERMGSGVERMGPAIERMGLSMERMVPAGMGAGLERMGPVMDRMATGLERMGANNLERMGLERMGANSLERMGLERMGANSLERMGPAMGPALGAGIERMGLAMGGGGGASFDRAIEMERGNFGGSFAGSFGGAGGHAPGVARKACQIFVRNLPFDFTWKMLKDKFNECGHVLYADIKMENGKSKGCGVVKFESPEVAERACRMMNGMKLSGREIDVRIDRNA
# Chain of UniProt Q8N201 (Q8N201 whole entry, looked up): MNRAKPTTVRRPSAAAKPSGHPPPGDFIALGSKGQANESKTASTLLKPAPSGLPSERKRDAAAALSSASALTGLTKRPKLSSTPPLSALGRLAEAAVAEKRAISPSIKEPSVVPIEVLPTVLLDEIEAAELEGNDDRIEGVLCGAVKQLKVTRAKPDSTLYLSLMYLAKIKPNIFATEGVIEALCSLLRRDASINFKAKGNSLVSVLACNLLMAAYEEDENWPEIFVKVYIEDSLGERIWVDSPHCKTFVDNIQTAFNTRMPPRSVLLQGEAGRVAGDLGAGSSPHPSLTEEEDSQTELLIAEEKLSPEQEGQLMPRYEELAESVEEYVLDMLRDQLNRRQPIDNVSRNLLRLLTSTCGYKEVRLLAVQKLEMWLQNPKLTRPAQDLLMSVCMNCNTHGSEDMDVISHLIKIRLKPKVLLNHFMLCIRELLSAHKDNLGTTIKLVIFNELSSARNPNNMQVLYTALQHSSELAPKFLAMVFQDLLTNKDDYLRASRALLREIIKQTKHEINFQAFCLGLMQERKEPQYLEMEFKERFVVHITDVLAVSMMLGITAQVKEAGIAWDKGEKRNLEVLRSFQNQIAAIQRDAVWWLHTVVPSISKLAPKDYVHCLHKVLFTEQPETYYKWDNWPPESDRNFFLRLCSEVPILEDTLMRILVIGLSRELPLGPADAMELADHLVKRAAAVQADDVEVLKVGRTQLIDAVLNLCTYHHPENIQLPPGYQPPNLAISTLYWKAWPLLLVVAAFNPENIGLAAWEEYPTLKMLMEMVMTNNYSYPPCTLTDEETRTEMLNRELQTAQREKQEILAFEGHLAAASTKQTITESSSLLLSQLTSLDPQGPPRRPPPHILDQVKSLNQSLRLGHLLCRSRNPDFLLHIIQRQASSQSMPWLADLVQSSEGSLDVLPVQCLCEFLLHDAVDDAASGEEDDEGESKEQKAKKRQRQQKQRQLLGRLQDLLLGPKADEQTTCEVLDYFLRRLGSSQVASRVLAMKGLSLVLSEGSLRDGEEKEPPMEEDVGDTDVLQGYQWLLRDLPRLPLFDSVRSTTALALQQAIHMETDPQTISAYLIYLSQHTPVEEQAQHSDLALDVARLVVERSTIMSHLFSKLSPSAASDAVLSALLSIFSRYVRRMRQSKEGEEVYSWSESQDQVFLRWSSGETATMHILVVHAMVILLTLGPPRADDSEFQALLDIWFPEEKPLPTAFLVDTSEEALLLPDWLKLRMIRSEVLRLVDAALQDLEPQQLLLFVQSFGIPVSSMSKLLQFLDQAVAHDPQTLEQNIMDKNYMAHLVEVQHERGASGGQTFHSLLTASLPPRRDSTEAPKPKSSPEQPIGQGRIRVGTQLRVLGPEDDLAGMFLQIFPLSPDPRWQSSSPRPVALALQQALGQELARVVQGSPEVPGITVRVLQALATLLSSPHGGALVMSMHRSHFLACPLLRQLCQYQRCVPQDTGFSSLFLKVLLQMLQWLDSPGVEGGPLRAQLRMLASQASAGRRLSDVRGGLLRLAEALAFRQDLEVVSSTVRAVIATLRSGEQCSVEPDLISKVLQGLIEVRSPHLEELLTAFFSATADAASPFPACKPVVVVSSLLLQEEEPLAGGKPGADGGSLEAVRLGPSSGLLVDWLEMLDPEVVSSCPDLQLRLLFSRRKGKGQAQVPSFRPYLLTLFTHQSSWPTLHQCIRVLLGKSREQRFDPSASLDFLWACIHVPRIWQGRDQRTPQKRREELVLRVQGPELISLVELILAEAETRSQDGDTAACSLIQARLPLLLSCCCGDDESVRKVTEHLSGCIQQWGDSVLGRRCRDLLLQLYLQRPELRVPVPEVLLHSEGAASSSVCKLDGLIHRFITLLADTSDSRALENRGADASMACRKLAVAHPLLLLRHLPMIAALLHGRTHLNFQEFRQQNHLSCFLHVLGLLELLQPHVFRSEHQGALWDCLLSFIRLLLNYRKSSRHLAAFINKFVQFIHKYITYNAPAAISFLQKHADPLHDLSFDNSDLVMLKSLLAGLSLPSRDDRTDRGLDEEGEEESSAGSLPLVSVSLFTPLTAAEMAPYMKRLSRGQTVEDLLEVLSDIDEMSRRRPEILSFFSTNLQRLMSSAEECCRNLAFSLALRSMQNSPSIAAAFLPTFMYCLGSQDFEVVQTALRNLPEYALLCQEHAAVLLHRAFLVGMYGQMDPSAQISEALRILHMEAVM
# Chain of UniProt Q9H1B7 (Q9H1B7 whole entry, looked up): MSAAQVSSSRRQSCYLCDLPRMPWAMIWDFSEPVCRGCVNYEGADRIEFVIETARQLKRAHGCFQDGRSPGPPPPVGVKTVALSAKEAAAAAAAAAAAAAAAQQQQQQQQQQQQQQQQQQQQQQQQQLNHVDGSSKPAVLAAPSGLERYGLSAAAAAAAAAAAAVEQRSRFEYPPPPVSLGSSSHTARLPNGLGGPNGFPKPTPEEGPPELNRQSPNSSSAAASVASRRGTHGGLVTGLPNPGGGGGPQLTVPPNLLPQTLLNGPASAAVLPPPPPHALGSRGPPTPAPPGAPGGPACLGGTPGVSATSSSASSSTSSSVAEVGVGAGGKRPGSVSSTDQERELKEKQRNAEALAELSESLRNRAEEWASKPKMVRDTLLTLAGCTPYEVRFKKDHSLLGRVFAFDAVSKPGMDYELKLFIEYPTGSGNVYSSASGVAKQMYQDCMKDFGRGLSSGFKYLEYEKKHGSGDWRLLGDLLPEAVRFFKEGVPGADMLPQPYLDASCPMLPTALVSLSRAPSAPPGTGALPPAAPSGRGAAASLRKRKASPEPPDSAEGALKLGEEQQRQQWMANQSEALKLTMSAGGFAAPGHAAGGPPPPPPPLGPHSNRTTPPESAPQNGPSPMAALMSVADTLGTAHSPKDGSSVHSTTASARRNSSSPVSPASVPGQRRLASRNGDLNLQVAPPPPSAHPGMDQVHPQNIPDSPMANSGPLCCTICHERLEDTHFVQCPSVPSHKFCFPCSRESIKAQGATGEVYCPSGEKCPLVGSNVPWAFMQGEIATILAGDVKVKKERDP
# Chain of UniProt P55084 (P55084 whole entry, looked up): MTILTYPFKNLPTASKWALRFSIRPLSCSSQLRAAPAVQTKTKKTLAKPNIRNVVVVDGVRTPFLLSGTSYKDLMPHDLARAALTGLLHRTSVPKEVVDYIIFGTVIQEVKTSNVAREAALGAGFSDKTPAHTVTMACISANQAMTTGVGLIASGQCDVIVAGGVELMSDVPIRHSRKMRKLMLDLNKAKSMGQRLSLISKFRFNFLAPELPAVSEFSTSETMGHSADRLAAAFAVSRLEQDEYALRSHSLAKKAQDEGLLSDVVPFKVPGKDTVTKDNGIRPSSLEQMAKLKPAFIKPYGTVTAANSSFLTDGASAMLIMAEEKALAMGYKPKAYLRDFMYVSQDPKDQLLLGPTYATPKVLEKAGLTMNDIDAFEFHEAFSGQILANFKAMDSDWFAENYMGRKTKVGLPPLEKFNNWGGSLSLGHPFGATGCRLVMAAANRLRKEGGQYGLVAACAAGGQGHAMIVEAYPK
# Chain of UniProt Q96SY0 (Q96SY0 whole entry, looked up): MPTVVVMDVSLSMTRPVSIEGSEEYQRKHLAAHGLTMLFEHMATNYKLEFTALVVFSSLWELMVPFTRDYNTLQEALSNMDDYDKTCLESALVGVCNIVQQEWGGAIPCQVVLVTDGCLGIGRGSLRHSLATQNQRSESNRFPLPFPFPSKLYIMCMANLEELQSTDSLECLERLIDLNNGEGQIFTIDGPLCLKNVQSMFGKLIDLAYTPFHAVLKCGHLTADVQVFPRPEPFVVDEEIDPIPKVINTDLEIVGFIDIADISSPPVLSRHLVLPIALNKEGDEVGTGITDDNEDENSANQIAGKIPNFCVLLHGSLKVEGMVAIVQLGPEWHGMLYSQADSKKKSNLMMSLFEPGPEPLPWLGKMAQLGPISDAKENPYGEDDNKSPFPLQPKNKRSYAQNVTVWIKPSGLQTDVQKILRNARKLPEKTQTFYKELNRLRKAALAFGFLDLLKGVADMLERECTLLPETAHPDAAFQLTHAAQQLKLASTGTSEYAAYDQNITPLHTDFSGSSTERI
# Chain of UniProt P36969 (P36969 whole entry, looked up): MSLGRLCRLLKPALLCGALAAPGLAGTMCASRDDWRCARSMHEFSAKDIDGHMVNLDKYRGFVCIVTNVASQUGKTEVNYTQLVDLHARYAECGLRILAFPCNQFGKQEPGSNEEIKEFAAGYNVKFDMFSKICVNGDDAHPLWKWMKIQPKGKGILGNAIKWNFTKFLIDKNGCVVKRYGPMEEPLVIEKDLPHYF
# Chain of UniProt Q9BUE6 (Q9BUE6 whole entry, looked up): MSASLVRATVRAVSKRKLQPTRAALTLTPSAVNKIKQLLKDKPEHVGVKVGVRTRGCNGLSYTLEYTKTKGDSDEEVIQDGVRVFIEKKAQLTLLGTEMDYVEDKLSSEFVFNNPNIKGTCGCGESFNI
Target,log2 fold change (vemurafenib),log2 fold change [1],log2 fold change (barasertib),log2 fold change [2],log2 fold change (volasertib),log2 fold change [3],log2 fold change [4],log2 fold change [5],log2 fold change (saracatinib),log2 fold change (sotrastaurin),log2 fold change (alvocidib),log2 fold change (Tubastatin A),log2 fold change [6],log2 fold change (defactinib),log2 fold change [7],log2 fold change (encorafenib),log2 fold change [8],log2 fold change (alisertib),log2 fold change [9],log2 fold change (gefitinib)
HNRNPUL1 (UniProt Q9BUJ2),-0.042,0.005,-0.004,-0.032,0.005,0.034,0.017,0.019,0.041,0.014,0.006,0.01,-0.011,0.002,-0.027,0.003,-0.003,-0.012,0.007,-0.015
GTF2H4 (UniProt Q92759),-0.047,0.007,0.039,-0.099,-0.046,0.028,0.063,-0.075,0.029,0.034,0.005,-0.069,0.018,0.085,-0.01,0.025,-0.015,0.016,0.02,-0.022
INTS1 (UniProt Q8N201),0.042,-0.096,-0.01,0.044,-0.033,0.007,0.06,-0.041,0,-0.002,0.009,-0.028,0.013,0.019,0.004,0.028,-0.018,0.021,0.007,-0.04
IRF2BPL (UniProt Q9H1B7),-0.039,0.026,0.024,0.04,0.001,0.022,-0.195,0.111,0.025,-0.005,-0.076,-0.047,0.01,-0.007,0.048,-0.017,-0.06,-0.031,-0.013,-0.05
HACE1 (UniProt Q8IYU2),0.066,0.07,0.081,0.069,-0.058,0.039,-0.657 (active),0.252,0.025,-0.154,-0.177,0.006,-0.042,-0.06,0.278,-0.057,0.18,0.061,0.045,-0.152
HSPB1 (UniProt P04792),-0.001,-0.003,0.019,0.008,-0.02,0.01,0.005,-0.042,0.024,0.005,0.003,-0.023,-0.003,0,-0.036,-0.001,0.025,0.012,0.009,-0.012
IRAK1 (UniProt P51617),0.086,-0.033,-0.01,-0.089,-0.134,0.041,-0.135,0.043,-0.016,-0.029,-0.104,-0.038,0.314,0.086,0.121,0.812 (active),0.062,-0.01,0.096,0.022
ISCA1 isoform 2 (UniProt Q9BUE6),0.007,-0.059,0.028,0.042,0.03,-0.051,0.425 (active),-0.21,0.028,0.021,0.103,0.023,0.037,0.092,0.071,-0.034,-0.003,-0.286,0.075,-0.025
HLCS (UniProt P50747),-0.002,0.034,-0.001,-0.034,-0.054,0.003,0.293 (active),-0.041,-0.026,0.027,-0.015,0.036,0.018,0.017,0.025,0.003,0.053,-0.01,0.038,0.013
HNRNPM (UniProt P52272),-0.017,-0.013,0.079,0.027,-0.107,0.046,-0.017,-0.01,0.055,0.024,-0.01,-0.096,0.022,0.045,-0.067,0.166,-0.035,0.069,0.037,0.012
GPX4 (UniProt P36969),-0.003,0.025,-0.002,-0.068,-0.038,0.013,0.027,-0.079,0.02,0.012,0.031,-0.099,-0.006,0.048,-0.051,0.004,-0.023,0.041,0,0.016
HADHB (UniProt P55084),-0.019,-0.004,-0.124,0.047,0.099,-0.005,-0.001,0.074,0.012,-0.069,-0.046,0.033,0.081,-0.065,-0.03,-0.058,0.072,-0.019,-0.019,0.022
GLUL (UniProt P15104),-0.055,0.012,-0.026,-0.028,-0.024,0.021,0.326,-0.058,-0.004,0.016,0.011,0.015,0.034,0.027,-0.125,-0.002,0.029,0.002,-0.019,-0.004
HAUS7 isoform 2 (UniProt Q99871),-0.054,0.006,0.002,0.005,-0.06,-0.021,0.073,-0.173,0.044,-0.025,0.001,-0.128,0.021,-0.045,-0.021,0.024,0.099,0.031,-0.135,-0.043
KDM1A (UniProt O60341),0.021,0.004,0.014,-0.011,-0.046,-0.011,-0.065,-0.016,-0.001,0.005,-0.034,-0.067,-0.023,-0.003,0.013,0.003,0.095,0.012,0.001,0.006
INTS14 (UniProt Q96SY0),-0.046,0.034,-0.021,0.019,-0.013,-0.017,-0.071,0.008,-0.019,0.001,-0.001,-0.066,0.032,0.025,0.02,0.006,-0.1,-0.018,0.015,-0.003
